hgDAF-12 ag = hgDAF-12 agonism, primary luciferase screen; HEK293 GAL4-hgDAF12 UAS-luciferase reporter, agonist luminescence; normalized to butyrate control; activation, % at 6.8 µM; 370,000 compounds, 1.8% hits; AID 687014;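 active = activation above a cutoff set at the mean of all screened compounds plus 3 SD, cut at about 10% in these data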;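 note: 0% = DMSO wells and 100% = sodium butyrate wells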
DAX1 inh-1 = inhibits human nuclear receptor DAX1; HEK293 Gal4-DAX1 luciferase reporter, luminescence; inhibition, % at 6.75 µM; 340,000 compounds, 0.99% hits;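 active = inhibition above the mean over all tested compounds plus 3 SD, cut at about 4.2% in these data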;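 note: 0% = DAX1-transfected cells with DMSO and 100% = empty-vector control cells with DMSO; inhibition shows as a rise in luminescence from relieved DAX1 repression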
Target sequence (P51843 207-470 limits assumed): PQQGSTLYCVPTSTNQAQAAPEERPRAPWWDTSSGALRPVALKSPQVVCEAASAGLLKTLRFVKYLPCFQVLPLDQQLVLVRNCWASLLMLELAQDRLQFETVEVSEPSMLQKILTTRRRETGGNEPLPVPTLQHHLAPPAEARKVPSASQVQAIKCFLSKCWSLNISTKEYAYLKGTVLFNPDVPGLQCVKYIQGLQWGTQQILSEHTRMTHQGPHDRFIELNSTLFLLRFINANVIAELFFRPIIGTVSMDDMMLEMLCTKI
hcDAF-12 act = H. contortus DAF-12 activation, primary screen. HEK293 hcDAF-12 lit1-tk-luc reporter, luminescence; 0% DMSO, 100% Δ7-dafachronic acid. activation, % at 6.8 µM. 370,000 compounds, 1.4% hits. AID 652067;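 active = activation above the mean of all tested compounds plus 3 SD, cut at about 5.5% in these data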;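 note: 100% = response to 3 µM Δ7-dafachronic acid high control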
DAX1 inh-2 = DAX1 (NR0B1) inhibition, primary screen. HEK293T StAR-luciferase reporter, SF-1/DAX-1 repression relief. inhibition, % at 6.8 µM. 370,000 compounds, 1.1% hits;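 active = inhibition above the mean over all tested compounds plus 3 SD, cut at about 3.6% in these data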;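 note: 0% = DAX-1 cells with DMSO and 100% = cells lacking DAX-1 with DMSO; higher inhibition means more luminescence from relief of DAX-1 repression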
ssDAF12 agonist = S. stercoralis DAF-12 activation, primary screen. HEK293 ssDAF-12/GRIP1 lit1-tk-luc reporter, luminescence; % of 3 µM dafachronic acid response. activation, % at 6.8 µM. 370,000 compounds, 1% hits;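 active = activation above the mean over all tested compounds plus 3 SD, cut at about 0.9% in these data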;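 note: 0% = DMSO-only wells and 100% = 3 µM delta7-dafachronic acid wells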
SMARCA2 activ = activators of SMARCA2 function; MG213 cells, MMTV-luciferase reporter, dexamethasone, overnight; activation, % at 9.1 µM; 370,000 compounds, 1% hits; AID 652017; in the data active = activation above about 7.8%;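 note: 0% = vehicle wells and 100% = reference activator wells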
Numbers without * were called inactive. Sampled rows, rich in hits. Any-hit rate of the full collection: about 4.8%.

`Cn1c(SC2=CS(=O)(=O)c3ccccc32)nc2ccccc21` gave hgDAF-12 ag -1.7, DAX1 inh-1 -1.7, hcDAF-12 act 1.5, DAX1 inh-2 -1.6, ssDAF12 agonist -0.8 and SMARCA2 activ 1.2.
Screening c1ccc(-n2cnc3ccccc32)cc1 returned hgDAF-12 ag 11.0*, DAX1 inh-1 2.3, hcDAF-12 act -1.3, DAX1 inh-2 0.9, ssDAF12 agonist -0.8 and SMARCA2 activ 7.1.
Cc1cccc(NC(=S)NC(=O)c2oc3ccccc3c2C)n1 was read as hgDAF-12 ag 8.7, DAX1 inh-1 1.9, hcDAF-12 act 2.1, DAX1 inh-2 0.5, ssDAF12 agonist -0.2 and SMARCA2 activ 4.4.
For O=C(O)Cn1c(=O)c(-c2ccccc2)nc2ccccc21 the results were hgDAF-12 ag 3.7, DAX1 inh-1 -1.3, hcDAF-12 act 1.7, DAX1 inh-2 0.4, ssDAF12 agonist -0.9 and SMARCA2 activ 5.0.
`CCCS(=O)(=O)c1c(S(=O)(=O)CCC)c2cc(-c3ccncc3)ccn2c1C(=O)OC` gave hgDAF-12 ag -5.6, DAX1 inh-1 -0.4, hcDAF-12 act -1.2, DAX1 inh-2 0.1, ssDAF12 agonist -1.2 and SMARCA2 activ -1.2.
For COc1ccc(C(C)(C)C)cc1NC(=O)c1ccoc1C the results were hgDAF-12 ag 0.1, DAX1 inh-1 0.4, hcDAF-12 act -1.6, DAX1 inh-2 -0.6, ssDAF12 agonist -0.8 and SMARCA2 activ -1.0.
For CCOC(=O)[C@H]1[C@H]2COc3ccccc3[C@@H]2N2C(=O)c3ccc(Cl)cc3NC(=O)[C@@]12C the results were hgDAF-12 ag -0.4, DAX1 inh-1 0.5, hcDAF-12 act -1.7, DAX1 inh-2 -0.2, ssDAF12 agonist -0.9 and SMARCA2 activ 0.5.
For COc1ccc(NC(=O)c2ccc3c(c2)OCO3)cc1Cl the results were hgDAF-12 ag 10.5*, DAX1 inh-1 1.9, hcDAF-12 act 2.6, DAX1 inh-2 4.0*, ssDAF12 agonist 0.7 and SMARCA2 activ 2.6.
Screening Cc1ccc(N2NC(C)(c3cccs3)NC2=S)cc1 (configuration not stated) returned hgDAF-12 ag -2.0, DAX1 inh-1 4.3*, hcDAF-12 act 2.5, DAX1 inh-2 -0.1, ssDAF12 agonist -0.4 and SMARCA2 activ -2.2.
O=C(Nc1ccc([N+](=O)[O-])cc1)C(Cc1ccccc1)N1C(=O)c2cccc3cccc(c23)C1=O (configuration not stated) was read as hgDAF-12 ag 2.5, DAX1 inh-1 -0.4, hcDAF-12 act 5.0, DAX1 inh-2 0.2, ssDAF12 agonist 1.4* and SMARCA2 activ -0.4.
Screening COc1ccc(OC)c(C2=Nn3c(nnc3-c3cc(OC)c(OC)c(OC)c3)SC2)c1 returned hgDAF-12 ag -3.0, DAX1 inh-1 -0.9, hcDAF-12 act -3.6, DAX1 inh-2 -2.4, ssDAF12 agonist -1.3 and SMARCA2 activ 1.1.
For CN(C(=O)c1cc(-c2ccc3c(c2)OCO3)on1)c1ccccc1 the results were hgDAF-12 ag 11.1*, DAX1 inh-1 3.0, hcDAF-12 act 2.6, DAX1 inh-2 0.6, ssDAF12 agonist 0.0 and SMARCA2 activ 0.7.
N#Cc1nc(Cc2ccccc2)oc1N1CCCC1 was read as hgDAF-12 ag 2.4, DAX1 inh-1 6.2*, hcDAF-12 act -1.2, DAX1 inh-2 0.5, ssDAF12 agonist -1.0 and SMARCA2 activ 3.2.
Screening CC(C)Oc1nc(-c2ccc(Cl)cc2)nc2ccccc12 returned hgDAF-12 ag 0.0, DAX1 inh-1 0.6, hcDAF-12 act 0.1, DAX1 inh-2 0.1, ssDAF12 agonist -0.8 and SMARCA2 activ -0.3.
Cc1ccc(C(=O)Nc2ccc(Cl)cc2C(F)(F)F)c(Cl)c1 was read as hgDAF-12 ag 12.6*, DAX1 inh-1 0.8, hcDAF-12 act -0.3, DAX1 inh-2 0.1, ssDAF12 agonist -0.8 and SMARCA2 activ 2.5.
`Cc1ccc(C)c(NC(=O)CSc2nnc(-c3ccncc3)o2)c1` gave hgDAF-12 ag 0.3, hcDAF-12 act 0.1, DAX1 inh-2 0.2, ssDAF12 agonist -1.4 and SMARCA2 activ -3.0.

Screens as filed in PubChem BioAssay.
